Over roughly 33,000 sequences, “E-score (-0.5 to 0.5)” has its median near -0.013; the highest 2% begin near 0.3. The sample as a whole holds a higher share of the highest values than the screen did.
Molecular target: T1, Msn1 (UniProt P22148)
T1 sequence: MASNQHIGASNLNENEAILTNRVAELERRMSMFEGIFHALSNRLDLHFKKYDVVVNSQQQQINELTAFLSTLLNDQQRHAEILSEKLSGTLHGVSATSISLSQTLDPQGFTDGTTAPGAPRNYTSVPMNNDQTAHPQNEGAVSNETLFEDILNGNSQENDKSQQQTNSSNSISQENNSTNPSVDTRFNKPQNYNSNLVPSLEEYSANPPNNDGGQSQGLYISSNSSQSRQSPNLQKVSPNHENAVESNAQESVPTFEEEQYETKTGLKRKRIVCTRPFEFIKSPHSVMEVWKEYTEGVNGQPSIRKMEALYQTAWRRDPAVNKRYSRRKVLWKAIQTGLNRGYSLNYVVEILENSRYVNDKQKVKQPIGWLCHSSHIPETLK
Assay: PBM E-score (8-mer binding enrichment) (E-score (-0.5 to 0.5)); higher = stronger / more preferred TF binding
Settings: protein concentration: 200 nM; construct: GST-full length
Outline: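 For each ungapped eight-base word taken together with its reverse complement, the Universal PBM Analysis Suite assigned an E-score. Binding data came from GST-tagged yeast transcription factors, applied at about 100-200 nM, on universal all-10-mer Agilent arrays made double-stranded by primer extension. Fluorescent anti-GST marked bound protein, and scans were normalised with masliner.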

| Sequence | PBM E-score |
| --- | --- |
| CGCCTCTA | -0.0484 |
| GGATGTCA | 0.305 |
| CTGGTACA | 0.329 |
| AGGTCCAG | 0.0683 |
| GGGACTGA | -0.182 |
| ACTTTGTA | 0.129 |
| ATCAGGAG | -0.0236 |
| GCACATAA | -0.0366 |
| ATCTGTCA | 0.159 |
| GACGTCAA | -0.00044 |
| CAACGACC | -0.156 |
| TCCGACAA | 0.372 |
| ACTTGTGA | -0.103 |
| CTTGTTCA | -0.0388 |
| CAGGACAG | 0.259 |
| CAAGACAG | 0.0634 |
| GTCGGACA | 0.427 |
| ATGTACAG | 0.185 |
| GCCGGACA | 0.357 |
| GGACACCC | -0.0113 |
| CCCAAGGG | -0.22 |
| ACGACAAA | 0.435 |

| Sequence | PBM E-score |
| --- | --- |
| GAGGCGCC | -0.178 |
| ATGGAGCG | -0.0801 |
| TACAAGTA | 0.0835 |
| ACTGTCAC | 0.00673 |
| ACCATGTC | 0.218 |
| ATCCATTA | 0.0133 |
| AAGTCACA | 0.127 |
| ATGGGACC | 0.00395 |
| AATGAGAG | -0.161 |
| GGGACGAA | 0.187 |
| GCAATGAA | 0.0712 |
| ATCCAGGA | -0.015 |
| CGACGACA | 0.17 |
| ATAATGTA | 0.139 |
| GATGGACA | 0.443 |
| GACATGGA | 0.342 |
| AAGCGCTC | -0.0777 |
| GGTCTAAA | -0.0883 |
| ATTAGTCC | 0.349 |
| CCGACATC | 0.0379 |
| ATGTCTCA | 0.446 |
| ATTGTACA | 0.242 |

| Sequence | PBM E-score |
| --- | --- |
| CAGACAAG | 0.28 |
| ATATGTCG | 0.379 |
| CTCGCGAC | 0.0116 |
| AAACAAAT | 0.199 |
| GTGTCATA | 0.292 |
| AATTTTGC | 0.0375 |
| GTCAGAGA | 0.0303 |
| ATAGTCTA | -0.0808 |
| CTCGGATA | 0.157 |
| AAACCTTC | -0.288 |
| AGGGCCTC | -0.236 |
| CCGGCTAG | -0.141 |
| CCTGTCTC | -0.0622 |
| ATGCTACC | -0.126 |
| CAGAATGC | -0.094 |
| CGTTGTGC | 0.114 |
| CGGTATCC | -0.224 |
| GACCGTGA | -0.0454 |
| AGATCGCT | -0.0127 |
| TGTCCTAA | 0.487 |
| CGGACCAA | 0.256 |
| GTACATAA | 0.306 |

| Sequence | PBM E-score |
| --- | --- |
| ACTGTCAT | 0.0249 |
| TGTCCCAA | 0.463 |
| GTTAGAAA | -0.0269 |
| GACATTCC | 0.456 |
| CATGACAG | 0.13 |
| ACTTGTGC | -0.14 |
| ACAAATCC | 0.265 |
| CATGGAGA | -0.00044 |
| CAAATGTA | 0.276 |
| CTTTATAA | 0.177 |
| TTGGACAA | 0.47 |
| CAACTATG | 0.161 |
| AAATTAAT | 0.199 |
| CAGGGACA | 0.47 |
| ATTTCCAC | 0.106 |
| AGATTGTG | -0.0281 |
| AGCAGTTA | -0.0695 |
| AAATGTGT | 0.292 |
| TCATTTAA | 0.132 |
| AGTATGTG | 0.0347 |

Reference: the supplement of paper PMC3334620
